Most compounds without a hit are left out; they make up all but 3% or so of the library.
USP1-UAF1 inh: USP1/UAF1 (human) deubiquitinase inhibition | O94782 | recombinant USP1/UAF1, Ub-Rhodamine cleavage fluorescence | AID 743255 | Potency, µM (highest dose often 57.1 µM), for the others: top-dose activity change, negative = inhibition, most hits filed as inhibitors | 0.23% of 390,000 active; further: on the % scale 0 is the no-effect control and ±100 the full control effect; nearly all actives have a fitted effect of over 60% in size
Target sequence (O94782 whole entry, looked up): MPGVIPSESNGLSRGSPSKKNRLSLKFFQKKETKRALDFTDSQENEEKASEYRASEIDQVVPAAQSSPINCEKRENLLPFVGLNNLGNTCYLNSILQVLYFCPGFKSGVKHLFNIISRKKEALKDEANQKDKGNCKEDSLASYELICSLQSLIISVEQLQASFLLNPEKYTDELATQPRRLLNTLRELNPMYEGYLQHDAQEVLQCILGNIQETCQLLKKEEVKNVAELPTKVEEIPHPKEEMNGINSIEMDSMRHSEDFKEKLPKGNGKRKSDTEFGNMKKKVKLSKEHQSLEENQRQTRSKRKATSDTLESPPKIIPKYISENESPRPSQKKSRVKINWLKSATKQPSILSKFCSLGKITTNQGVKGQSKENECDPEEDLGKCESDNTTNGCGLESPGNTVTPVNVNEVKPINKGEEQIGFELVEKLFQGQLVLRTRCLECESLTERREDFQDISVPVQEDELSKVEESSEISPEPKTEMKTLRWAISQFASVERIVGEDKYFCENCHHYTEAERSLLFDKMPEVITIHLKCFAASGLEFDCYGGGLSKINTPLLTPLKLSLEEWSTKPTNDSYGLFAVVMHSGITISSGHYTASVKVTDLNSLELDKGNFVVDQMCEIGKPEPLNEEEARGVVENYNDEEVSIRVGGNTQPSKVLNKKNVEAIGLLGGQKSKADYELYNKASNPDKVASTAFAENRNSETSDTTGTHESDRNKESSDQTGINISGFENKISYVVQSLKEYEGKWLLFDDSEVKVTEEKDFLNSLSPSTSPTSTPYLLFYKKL
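USP1/UAF1 complex (1 nM) preincubated 15 min at room temperature with compound, then Ub-Rho substrate (150 nM final) added. Kinetic fluorescence at 480/540 nm over 6 reads at 60 s intervals; 50 mM HEPES pH 7.8, 0.5 mM EDTA, 0.1 mg/ml BSA, 1 mM TCEP, 0.01% Tween-20.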
VDR inhibitor: inhibitors of human vitamin D receptor; P11473; VDR-SRC2-3 peptide fluorescence polarization, 2 h; Potency, µM, for inactives: max response, negative = inhibition, actives largely listed as inhibitors; 0.93% of 400,000 active; further: on the % scale 0 is the no-effect control and ±100 the full control effect
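Fluorescence polarization assay measuring small-molecule disruption of VDR binding to the coregulator peptide SRC2-3. Compounds were pin-transferred (23 nl) into the reagent mix and incubated 2 h at room temperature before reading.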
PLK1 PBD block: blocks phosphopeptide binding to human PLK1 polo-box domain. Plk1 PBD binding of FITC phosphopeptide, fluorescence polarization. P53350. 2.8% of 360,000 active. Potency, µM, inactives show max response, negative = inhibition, usual class: inhibitors; further: series mostly up to about 57 µM; on the % scale 0 is the no-effect control and ±100 the full control effect; nearly all actives have a fitted effect of over 65% in size
PTAP TSG101 blk: blocks PTAP/TSG101 interaction to inhibit HIV-1 budding; Q99816; Fluorescence polarization, FITC-PTAP peptide / Tsg101 binding; Potency, µM (series often up to 115 µM), inactives show top-dose activity change, negative = inhibition, most hits filed as inhibitors; 340,000 tested, under 10 active; active means well fitted inhibition curve with a large enough effect in the main read-out, with a control signal flat, not every such curve was filed as active; inconclusive means small, poorly fitted or top-dose-only effect, or effect the other way, or a change in a side signal; inactive means no such curve, though single readings can be large or run the other way; further: % of control where 0% means no effect
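Compounds were pin-transferred onto Tsg101 binding domain (10 uM final) in HEPES pH 7.5 buffer, then FITC-PTAP peptide was added at 50 nM final. After 20 min at RT, polarization reported peptide displacement across a qHTS concentration series.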
GCN5L2 inh: blocks human GCN5L2 histone acetyltransferase; Potency, µM (highest dose often 58.9 µM), for the others: at the top dose activity change, negative = inhibition, hits mostly inhibitors; Q92830; AID 504327; GCN5L2 HAT assay, ThioGlo1 CoA-SH fluorescence; 0.21% of 390,000 active; further: on the % scale 0 is the no-effect control and ±100 the full control effect
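ThioGlo1-coupled HAT assay: 20nM GCN5L2, 70uM acetyl-CoA, 75uM H3(1-25) peptide, pH 7.5. Fluorescence read at 340/540nm at start and after 20 min at room temperature.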
An asterisk follows results filed as active; u = inconclusive; x = no result given; [ ] = another dose, or the depositor's remark. Unless noted, the call rests on the fitted dose curve; in most records, active means well fitted curve in the direction sought with a large enough effect; inconclusive means small, poorly fitted or top-dose-only effect, or another doubt; inactive means no such curve, though single readings can be large; an effect the other way counts as inactive or inconclusive. Potency means the concentration at half of the fitted maximal effect.

SMILES	USP1-UAF1 inh	VDR inhibitor	PLK1 PBD block	PTAP TSG101 blk	GCN5L2 inh
CC(=O)Nc1ccc(S(=O)(=O)Nc2nnc(Cc3ccc(Cl)cc3)s2)cc1	-20.1%	-13.6%	26.7µM*	-7.6%	-10.6%
Cc1c2cnn(CC(=O)NCc3ccc(F)cc3)c(=O)c2c(C)n1Cc1ccccc1Cl	-19.0%	16.7%	x	x	-26.3%
CCCCN(C)c1nc(-c2ccco2)c2c(c1C#N)CC(C)(C)OC2	-14.8%	20µM*	29.9µM*	-5.1%	-27.4%
CC(C(=O)N(C)C1CCS(=O)(=O)C1)N1C(=O)/C(=C/c2ccc(F)cc2)SC1=S (stereo unspecified)	-24.4%	79.4µM*	u	-1.7%	-14.0%
CCn1c(SCC(=O)NCC2CCCO2)nnc1-c1ccc(S(=O)(=O)N2CCN(C)CC2)cc1 (stereo unspecified)	-8.7%	-20.4%	-5.0%	-3.9%	-2.6%
Cc1sc2ncn(CC(=O)N3CCN(c4ccccc4F)CC3)c(=O)c2c1S(=O)(=O)N1CCN(c2ncccn2)CC1	-28.5%	-2.3%	x	x	-5.2%
Cc1cc(NC(=O)c2cc(-c3ccc(C)s3)nc3ccccc23)no1	-20.5%	-24.5%	-11.3%	-0.9%	28.2µM*
OCCC1CN(Cc2c(O)ccc3ccccc23)CCN1CCc1ccccc1 (stereo unspecified)	-22.5%	u	23.8µM*	-2.3%	-0.8%
CCOc1ccc(C2NC(=O)C(C#N)=C(S)N2c2ccc(C)cc2)cc1OC (stereo unspecified)	-12.7%	17.8µM*	-23.8%	-5.0%	-7.2%
Cn1c(SCC(=O)NCc2cccs2)nnc1-c1ccc(O)cc1	-12.8%	u	23.8µM*	0.0%	-3.8%
NC(=S)NNc1c(F)c(F)c(F)c(F)c1F	-11.2%	-2.7%	26.7µM*	-2.2%	-16.6%
O=C1C(=Cc2cn(-c3ccccc3)nc2-c2ccc(OCc3ccccc3F)cc2)SC(=S)N1CCS(=O)(=O)O	x	x	9.47µM*	x	x
CC(C)(C)C(=O)C[n+]1cccc(C(N)=O)c1	-19.7%	-14.3%	29.9µM*	-7.3%	-2.1%
COC(=O)c1cc2oc(C)cc2n1Cc1ccc(Br)cc1F	-22.1%	-16.9%	x	x	-3.3%
O=C(CSc1n[nH]c(-c2cccnc2)n1)OC1CCCCC1	-6.6%	u	11.9µM*	0.9%	2.5%
CCOc1cccc(C2C=C(c3ccc4c(c3)OCO4)NC(c3ccc(Cl)cc3)N2)c1O (stereo unspecified)	x	-28.2%	x	x	x
COC(=O)c1ccc(N2NC(=O)/C(=C/c3cc(OC)c(O)c(OC)c3)C2=O)cc1	u	u	19.3%	13.5%	9.8%
O=C1C(=O)N(CCCN2CCOCC2)C(c2ccc(Cl)cc2)/C1=C(\O)c1ccc2c(c1)OCCO2 (stereo unspecified)	-16.1%	u	23.8µM*	-6.7%	-0.3%
O=C(c1ccco1)N1CCC[C@@]2(CCN(c3ccccn3)C2)C1	x	-15.0%	x	x	-7.0%
CC(C)(C)c1nc2cc(Cl)c([N+](=O)[O-])cc2o1	-5.2%	79.4µM*	26.7µM*	0.2%	-0.2%
O=C(NCc1ccc(F)cc1)C(=O)NCC(c1ccc2c(c1)OCO2)N1CCOCC1 (stereo unspecified)	4.5%	8.2%	x	x	-10.6%
Cc1c(Cl)cccc1NC(=O)CSc1nc(=O)n(Cc2ccccn2)c2c1CCC2	-27.3%	-1.5%	x	x	-11.8%
CCOc1ccc(CN(C(=O)c2nc(SC)ncc2Cl)C2CCS(=O)(=O)C2)cc1 (stereo unspecified)	-20.1%	18.3%	x	x	1.9%
Cc1nc(NCCc2ccccc2)sc1C(=O)N(C)C	-13.4%	-26.2%	18.9µM*	-2.8%	-2.0%
CCOc1ccc(C(=O)NCCc2sc(-c3cccc(F)c3)nc2C)cc1OCC	-5.1%	-0.6%	x	x	-1.8%
SMILES	USP1-UAF1 inh	VDR inhibitor	PLK1 PBD block	PTAP TSG101 blk	GCN5L2 inh
N#Cc1c(/N=C/N2CCOCC2)sc2c1CCCCC2	-19.7%	-8.2%	21.2µM*	-8.6%	-4.7%
Cn1c(=O)c2cc(NC(=S)NC3CCCCC3)ccc2n1Cc1cccc(C(F)(F)F)c1	x	x	-7.3%	x	x
CN(CC(=O)Nc1cccc(Cl)c1)S(=O)(=O)c1ccc2c(c1)n(C)c(=O)c(=O)n2C	5.0%	79.4µM*	-7.6%	-6.4%	-1.3%
O=S(=O)(Nc1cc(Sc2cccc3cccnc23)c(O)c2ccccc12)c1ccccc1	x	x	x	x	-23.1%
O=C(NCCCN1CCCCC1)c1cc(Sc2ccc(Cl)cc2)nc2ccccc12	5.0%	2.5%	x	x	-10.3%
CN1C(=O)/C(=C2\SC(=S)N(CC3CCCO3)C2=O)c2ccccc21 (stereo unspecified)	x	x	x	x	-0.4%
COc1ccc2[nH]c(S(=O)Cc3ncc(C)c(OC)c3C)nc2c1 (stereo unspecified)	u	x	-10.3%	-4.2%	-5.8%
O=C(Nc1nnc2n1CCS2)c1ccccc1C(F)(F)F	-26.8%	-2.0%	x	x	-4.7%
COc1ccc(OCC(=O)Nc2ccc3c(c2)nc(CCN2CCCC2)n3C)cc1	-26.7%	3.2%	-2.2%	2.8%	-21.4%
N#C/C(=N\Nc1ccc(S(=O)(=O)N2CCCCCC2)cc1)C(N)=S	0.9%	u	15µM*	-1.5%	1.2%
Cc1ccc(NC(=S)NNS(=O)(=O)c2ccc3ccccc3c2)cc1Cl	u	-24.2%	18.9µM*	1.0%	-4.3%
Cc1cc(C)cc(-n2ccnc2SCC(=O)O)c1	-2.4%	-18.9%	-13.5%	-1.3%	-1.6%
CN(C)S(=O)(=O)c1cccc(NC(=S)N/N=C/c2ccc(O)c(O)c2O)c1	-25.2%	89.1µM*	5.97µM*	0.4%	-19.8%
CC(=O)Nc1sc(N/N=C\c2cccc(Cl)c2)nc1-c1cccs1	-14.7%	7.08µM*	u	2.4%	-4.1%
Cc1ccc(NC(=O)CN(C)C(=O)CSc2ccccc2F)cc1	-3.1%	-4.2%	21.2µM*	0.7%	-4.2%
Cc1cc(C(=O)NCc2ccccc2Cl)c2c(C)nn(-c3ccccc3)c2n1	-8.1%	5.5%	x	x	21.6%
COc1cccc(NC(=O)c2sc3nc(C)c(C(=O)Nc4ccc(C)cc4C)c(-c4cccs4)c3c2N)c1	u	-23.7%	x	x	17.8µM*
O=C1CCCC1C(O)c1ccc2ccccc2c1 (stereo unspecified)	x	1.6%	x	x	x
O=C(CSc1nncc(=O)[nH]1)Nc1cccc([N+](=O)[O-])c1	-30.8%	u	21.2µM*	-6.3%	-3.0%
COc1ccccc1NC(=O)C1=C(C)Nc2nc(SC)nn2C1c1ccccc1Cl (stereo unspecified)	u	-8.3%	x	x	-2.0%

Screens (PubChem BioAssay)
